Compound activity deposited in PubChem by several laboratories.
Most compounds without a hit are left out; they make up all but 3% or so of the library.
TRPM1 prom inh: MITF TRPM1 promoter inhibition in SK-MEL-5 cells; SK-MEL-5 TRPM1 promoter luciferase, 24 h; inhibition, % at 12.5 µM; hit rate 0.83% among 330,000;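 active = mean inhibition across replicates of 60% or more, whatever share of single replicates reaches that level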
HIF-2a inh: HIF-2a inhibition | 786-0 RCC cells HIF-2a reporter, luciferase luminescence, overnight | inhibition, % at 18.8 µM | hit rate 0.72% among 360,000 | AID 624352;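 active = inhibition of the luminescence signal of 40% or more relative to plate controls, in a single-dose primary screen at 18.75 µM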
ABHD5-PLIN5 inh: inhibitors of human ABHD5-perilipin-5 interaction | Split G. princeps luciferase complementation, luminescence, 4 h | hit rate 0.78% among 360,000 | inhibition, % at 4 µM | Q00G26+Q8WTS1;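 active = inhibition above the mean inhibition across every tested compound plus 3 SD, cut at about 22% in these data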
KKLEB tox: counter-screen for CF NF-kB inhibitors: cytotoxicity | KKLEB CF airway cells viability, ATPlite luminescence, overnight; stronger effect = lower value; cells stimulated with P. aeruginosa culture filtrate | activity change (cytotoxicity), % at 5 µM | hit rate 0.36% among 360,000 | AID 602141;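 active = corrected activity change at or below -50% at 5 µM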
CF NFkB block: inhibitors of cystic fibrosis induced NF-kB | hit rate 0.86% among 360,000 | AID 588850 | inhibition, % at 5 µM | KKLEB NF-kB-GFP reporter, PAF-induced, GFP fluorescence overnight;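 active = at least 50% inhibition at 5 µM, scaled per plate between neutral and stimulator controls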;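 also: PAF is a Pseudomonas aeruginosa culture filtrate used as stimulus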
Peg3 prom inh-1: reduces Peg3 promoter-driven luciferase expression in HeLa; inhibition, % at 20 µM; hit rate 1.7% among 360,000; AID 588405; HeLa PEG-Prom luciferase reporter, luminescence, overnight;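 active = inhibition of at least 50% at 20 µM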
Peg3 prom inh-2: confirmation of Peg3 promoter inhibitors | hit rate 84% among 1,300 | AID 602417 | HeLa PEG-Prom luciferase reporter, luminescence, overnight | shares compounds with Peg3 prom inh-1 | inhibition, % at 20 µM;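 active = at 20 µM dose, 40% or more inhibition averaged across four replicates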
CF NFkB inh conf: confirmation of cystic fibrosis induced NF-kB inhibitors. shares compounds with CF NFkB block. KKLEB CF airway cells, PAF-induced NF-kB-GFP fluorescence, overnight. inhibition, % at 5 µM. hit rate 64% among 1,300. AID 602472; in the data active = inhibition above about 40%;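 also: stimulus PAF is a Pseudomonas aeruginosa filtrate and not platelet activating factor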
ABHD5 PLIN5 conf: confirmation of human ABHD5-PLIN5 interaction inhibitors. hit rate 67% among 2,200. AID 651612. inhibition, % at 4 µM. biochemical ABHD5-PLIN5 interaction, luminescence. shares compounds with ABHD5-PLIN5 inh; in the data active = inhibition above about 23%
HNF4 counter: HNF4 split-luciferase signal hit, counter-screen. shares compounds with ABHD5-PLIN5 inh. HNF4 dimerization, luminescence, biochemical. inhibition, % at 4 µM. hit rate 77% among 2,200;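 active = mean inhibition across replicate wells exceeding the computed hit threshold, cut at about 13% in these data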;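 also: light from luciferase halves that rejoin when HNF4 fusion proteins dimerize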
Mdm2-MdmX confirm: confirmation of inhibitors of human Mdm2/MdmX interaction, set 2; shares compounds with HIF-2a inh; SaOS-2 split-luciferase Mdm2/MdmX complementation, luminescence; inhibition, % at 8 µM; hit rate 99% among 740; AID 504601;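 active = mean inhibition of the luminescence signal across two replicates at or above 26 percent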
Target sequence (O15151 whole entry, looked up): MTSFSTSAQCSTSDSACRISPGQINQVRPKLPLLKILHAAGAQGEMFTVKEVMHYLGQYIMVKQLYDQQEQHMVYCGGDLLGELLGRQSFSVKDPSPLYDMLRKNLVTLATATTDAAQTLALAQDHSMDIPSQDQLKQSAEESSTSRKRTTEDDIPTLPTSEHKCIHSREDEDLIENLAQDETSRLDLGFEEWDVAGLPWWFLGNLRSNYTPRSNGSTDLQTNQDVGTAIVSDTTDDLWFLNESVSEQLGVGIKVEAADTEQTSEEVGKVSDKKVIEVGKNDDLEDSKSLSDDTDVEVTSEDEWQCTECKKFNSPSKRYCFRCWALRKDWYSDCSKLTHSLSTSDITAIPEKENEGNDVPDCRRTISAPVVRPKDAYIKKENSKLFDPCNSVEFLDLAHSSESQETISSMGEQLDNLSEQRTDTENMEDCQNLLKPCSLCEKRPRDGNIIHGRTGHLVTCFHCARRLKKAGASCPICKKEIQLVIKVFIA
Target sequence (Q00987 whole entry, looked up): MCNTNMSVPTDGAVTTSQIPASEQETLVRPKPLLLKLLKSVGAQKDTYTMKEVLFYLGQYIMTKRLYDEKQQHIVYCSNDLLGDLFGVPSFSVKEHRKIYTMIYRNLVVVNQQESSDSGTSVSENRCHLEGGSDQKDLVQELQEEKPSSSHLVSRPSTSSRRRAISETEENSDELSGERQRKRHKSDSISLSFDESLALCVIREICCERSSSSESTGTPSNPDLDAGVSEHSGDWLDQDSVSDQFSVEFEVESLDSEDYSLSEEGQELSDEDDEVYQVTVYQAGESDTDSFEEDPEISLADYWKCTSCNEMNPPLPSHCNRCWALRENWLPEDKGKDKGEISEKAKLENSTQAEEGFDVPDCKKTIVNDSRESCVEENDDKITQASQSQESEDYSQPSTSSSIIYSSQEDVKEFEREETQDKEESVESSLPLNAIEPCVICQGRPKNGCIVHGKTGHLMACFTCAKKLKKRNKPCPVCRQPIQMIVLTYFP
HIF-2a inh conf: HIF-2a inhibition, single concentration confirmation; shares compounds with HIF-2a inh; 786-0 RCC cells, HIF-2a luciferase reporter luminescence, overnight; inhibition, % at 18.8 µM; hit rate 56% among 1,800; AID 651580;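 active = mean inhibition across four replicates of at least 40 percent at the single tested concentration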
HIF-1a counter: counter-screen for HIF-2a inhibitors: HIF-1a inhibition in MiaPaCa-2 cells; shares compounds with HIF-2a inh; MiaPaCa-2 HIF-1a luciferase reporter, desferoxamine, overnight; inhibition, % at 18.8 µM; hit rate 72% among 1,800; AID 651589;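 active = mean inhibition of the reporter signal across four replicates at the single tested dose of 50% or more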
Numbers stand for hits; i = inactive; nt = no result shown.

SMILES	TRPM1 prom inh	HIF-2a inh	ABHD5-PLIN5 inh	KKLEB tox	CF NFkB block	Peg3 prom inh-1	Peg3 prom inh-2	CF NFkB inh conf	HIF-2a inh conf	HIF-1a counter	others
COc1cc(/C=C/C(=O)N2CCC=CC2=O)cc(OC)c1OC	92.3	94.3	i	i	80.7	103.6	93.6	i	82.6	103.5
COc1ccc(CNC(=O)CSc2nc3ccc(C)cc3[nH]2)cc1OC	i	i	i	i	i	i	nt	nt	nt	nt
COc1cccc(NC(=O)c2nc(S(C)(=O)=O)ncc2Cl)c1	i	68	53	i	88	108	98	61	65	i	ABHD5 PLIN5 conf=77;HNF4 counter=102;Mdm2-MdmX confirm=101
Cc1ccc2nc(C)cc(Nc3ccc([N+](=O)[O-])cc3)c2c1	84	53	i	i	i	104	98	nt	i	95
CC(C)(C)NC(=O)NC(=O)COC(=O)c1cccc(OC(F)F)c1	i	i	i	i	i	i	nt	nt	nt	nt
O=C(O)c1ccc(N/N=C/c2ccc3nccnc3c2)cc1	99	91	i	i	i	99	96	nt	96	83
CC(C)CNC(=S)N1CCC(Cc2ccccc2)CC1	i	i	i	i	i	i	nt	nt	nt	nt
O=C1CCCCC1Sc1nnc(-c2ccc3c(c2)OCO3)o1 (stereo not given)	i	69	i	i	i	85	74	nt	86	92
COc1cccc(-c2sc3ccccc3c2-c2ccc(OCCN(C)C)cc2)c1	i	79	30	i	i	94	99	nt	i	107	ABHD5 PLIN5 conf=i;HNF4 counter=i
CNC(=O)COC(=O)c1ccccc1C(=O)c1ccc(Cl)c([N+](=O)[O-])c1	89	71	i	i	90	100	99	112	i	104
CC(=O)c1ccc(OC(=O)Cc2cccc3ccccc23)cc1	i	i	i	i	i	i	nt	nt	nt	nt
CCCCCCN1C[C@H](O)[C@@H](n2cc(-c3ccc(F)cc3)nn2)C[C@@H]1c1ccc(C)cc1	nt	i	i	i	i	i	nt	nt	nt	nt
Cc1cc2sc3ccc(C#CC4(O)CCCCC4)cc3c(=O)c2cc1C	96	93	i	i	i	99	97	nt	97	103	Mdm2-MdmX confirm=101
Cc1ccc(CNC(=O)CC(C)S(=O)(=O)c2ccc3c(c2)NC(=O)CO3)cc1 (stereo not given)	i	i	i	i	i	i	nt	nt	nt	nt
CC(C)Cc1nnc(NC(=O)CCC(=O)NC2CCCC2)s1	i	i	i	i	i	i	nt	nt	nt	nt
Cc1cc(C)c2nc(C(F)(F)F)c(C#N)c(N)c2c1	i	i	i	i	70	73	nt	92	nt	nt	Mdm2-MdmX confirm=83
CN1CCN(c2cc(-c3ccc4ccccc4c3)nc3ccnn23)CC1	nt	i	i	i	i	i	nt	nt	nt	nt
CN(C)S(=O)(=O)c1ccc(C(=O)Nc2nnc(SCC(=O)NCC3CCCO3)s2)cc1 (stereo not given)	i	i	i	i	i	i	nt	nt	nt	nt
Fc1ccc(-c2nnc(NC3=NCCCCC3)o2)cc1	61.8	67.3	i	i	i	81.5	56.8	nt	75.4	66.2
COc1ccccc1-n1cnnc1SC(C)C(=O)Nc1cccc([N+](=O)[O-])c1 (stereo not given)	i	i	i	i	i	i	nt	nt	nt	nt
CC1(C)OC(=O)C2=C(C[C@@H](CCc3ccccc3)O[C@H]2C2CCCC2)O1	nt	i	i	nt	nt	nt	nt	nt	nt	nt
C/C(=N\NC(=O)c1nnn(-c2nonc2N)c1-c1ccccc1)c1ccccc1O	i	i	i	i	i	73	67	nt	nt	nt	Mdm2-MdmX confirm=84
CCCC(=O)NC(c1ccccc1Cl)c1ccc2cccnc2c1O (stereo not given)	nt	i	i	i	i	53	62	nt	nt	nt	Mdm2-MdmX confirm=91
O=C(O)c1ccc(N/N=C/c2ccc(OC(=O)c3cccc(Cl)c3)cc2)cc1	78	72	i	i	i	69	64	nt	83	83
O=C(NC1CCCN(C2Cc3ccccc3C2)C1)c1ccc(F)cc1Cl (stereo not given)	i	i	i	i	i	i	nt	nt	nt	nt
SMILES	TRPM1 prom inh	HIF-2a inh	ABHD5-PLIN5 inh	KKLEB tox	CF NFkB block	Peg3 prom inh-1	Peg3 prom inh-2	CF NFkB inh conf	HIF-2a inh conf	HIF-1a counter	others
O=C(c1ccc2ccccc2c1)N1CCN(S(=O)(=O)/C=C/c2ccccc2)CC1	i	i	i	i	i	i	nt	nt	nt	nt
O=C1CCN(S(=O)(=O)c2ccccc2)C2CCCCC12 (stereo not given)	i	i	i	i	i	i	nt	nt	nt	nt
O=C(Nc1cccc(-c2ccc(N3CCCCC3)nn2)c1)C(F)(F)F	62	74	i	i	i	77	75	nt	88	73
Cc1cccc2c1NC(=O)/C2=C\C(=O)c1cccs1	i	44.5	52.6	i	74.3	74.1	nt	46.6	nt	nt	ABHD5 PLIN5 conf=78.1;HNF4 counter=85.2
C[C@@H](C(=O)Nc1ccc2c(c1)OCCO2)n1c(=O)[nH]c2ccccc2c1=O	i	42	i	i	i	50	51	nt	45	78
C(=NN1CCCCCC1)c1ccc2ccccc2n1	93	87	i	-84	i	91	96	nt	97	103
COCCn1c(C)cc(C(=O)CSc2nnc(C)s2)c1C	67	70	i	i	i	95	74	nt	84	i
CCN1CCN(c2ccc(N3CCN(S(=O)(=O)c4ccc(C)c([N+](=O)[O-])c4)CC3)nn2)CC1	i	i	i	i	i	i	nt	nt	nt	nt
O=C1C(Cl)=C(Nc2ccc(O)cc2)C(=O)c2ccccc21	97	94	i	-82	108	107	96	nt	nt	nt	Mdm2-MdmX confirm=103
Oc1c(C(c2ccccc2)N2CCOCC2)ccc2ccccc12 (stereo not given)	i	i	39.6	i	79.0	55.7	nt	i	nt	nt	ABHD5 PLIN5 conf=102.2;HNF4 counter=105.9
CC(=O)C(=Cc1cccc(C#N)c1)C(=O)c1ccccc1	nt	94	61	i	56	104	i	i	i	87	ABHD5 PLIN5 conf=95;HNF4 counter=87
Cc1ccccc1-n1ncc2c1CC(C)(C)CC2NC(=O)CN1CCCC1=O (stereo not given)	i	i	i	i	i	i	nt	nt	nt	nt
O=C(NCC(=O)N(c1cccnc1)C(C(=O)NC1CCCCC1)c1ccccc1F)c1ccco1 (stereo not given)	i	i	i	i	i	i	nt	nt	nt	nt
c1ccc(-c2noc(-c3ccc4c(c3)OCO4)n2)nc1	92	80	i	i	i	87	81	nt	85	87
Cc1nc(C)c(C(=O)N/N=C/c2c[nH]c3ccccc23)s1	i	i	i	i	i	i	nt	nt	nt	nt
CC(=O)Nc1ccc(-c2ccnc3c2CC(C)(C(=O)NCCc2ccccc2)O3)cc1 (stereo not given)	nt	i	i	i	i	i	nt	nt	nt	nt
COc1ccccc1N(C(=O)CCl)c1cn(C(C)=O)c2ccccc12	63	48	i	-102	89	67	72	nt	44	i	Mdm2-MdmX confirm=103
CC(C)OC(=O)c1ccccc1C(=O)c1ccc(N)c([N+](=O)[O-])c1	i	i	i	i	i	i	nt	nt	nt	nt
